Data published in PubChem BioAssay (NCI).
Compounds without any hit were thinned out: in the full panel of roughly 83,000, 20% have a hit.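 Results are percent growth after 48 hours of single-concentration exposure. 100 means growth as in untreated cells, lower positive values show inhibition; negative values down to -100 show cell death.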 Active and inactive are the calls of the source. Rule for the calls: active = growth percent below 10; inactive = the rest.

Key:
Assay in all cases: NCI-60 one-dose screen, 48 h (100 = growth as untreated, 0 = no growth, -100 = all killed)
Conditions in all cases: 10 µM unless noted
[1] = tested on: DU-145 prostate
[2] = tested on: K-562 leukemia
[3] = tested on: MALME-3M melanoma
[4] = tested on: MDA-MB-231 breast
[5] = tested on: RXF 393 renal
[6] = tested on: SF-268 CNS
[7] = tested on: SF-295 CNS
[8] = tested on: SF-539 CNS
[9] = tested on: UACC-257 melanoma
[10] = tested on: M14 melanoma

Measured: growth

CCc1cc2c(cc1Cl)nc1c(=O)[nH]c(=O)nc-1n2CCOCC(C)(C)C
inactive: [1] 94.5% | [2] 57.4% | [4] 67.2% | [5] 75.5% | [6] 88.1% | [7] 71.8% | [8] 84.2% | [9] 73.3% | [10] 61.8%
active: [3] -9.68%

O=C(CCCCCCNC(=O)C(O)(O)C(F)(F)F)Nc1ncc(-c2ccc(Br)cc2)s1
inactive: [2] 11.8% | [3] 19.9% | [4] 19.7% | [8] 12.1%
active: [1] 3.81% | [5] -52.8% | [6] 1.89% | [7] -29.3% | [9] 9.48% | [10] 8.94%

C#Cc1nc(/C=C/CCCCCCC(=O)NO)cs1
inactive: [1] 23.8% | [2] 13.1% | [3] 22% | [6] 83.2% | [7] 82.5% | [9] 56.6% | [10] 62.4%
active: [4] -31% | [5] -6.54% | [8] -89.4%

CC(=O)/C(N=Nc1ccc2oc(=O)ccc2c1)=C(\C)O
active: [2] 9.96%
inactive: [1] 48.5% | [3] 58.3% | [4] 61.2% | [5] 51.6% | [6] 45.7% | [7] 22.5% | [8] 51.5% | [9] 37.5% | [10] 35.7%

COc1cccc2c1C=CC1(O2)Oc2cccc(OC)c2C=C1C (stereo not given)
inactive: [1] 31.5% | [3] 60.4% | [6] 55.3% | [9] 73.9%
active: [2] 8.28% | [4] 0.892% | [5] -18.2% | [7] 6.46% | [8] -9.43% | [10] 1.02%

COc1cc2oc(-c3cccc(NC(=O)c4cccc([N+](=O)[O-])c4)c3)cc(=O)c2c(OC)c1OC
active: [8] -8.95%
inactive: [1] 66.9% | [2] 60.3% | [3] 33.7% | [4] 41% | [5] 36.4% | [6] 43.2% | [7] 79.8% | [9] 88.2% | [10] 83.8%

CC(C)C(/C=C/c1[nH]ncc1-c1cc(Cl)ccc1O)N1CCOCC1 (stereo not given)
inactive: [1] 100% | [2] 82.3% | [3] 106% | [4] 106% | [5] 88.3% | [6] 88.5% | [7] 96% | [8] 97.5% | [9] 103% | [10] 97.5%

CC(=O)c1c([Si](C)(C)C)c2cc(C#N)ccn2c1C(=O)c1ccc(Br)cc1
inactive: [1] 99.9% | [2] 82.4% | [3] 92.9% | [4] 85.4% | [5] 78.5% | [6] 79.1% | [7] 90.9% | [8] 95.5% | [9] 101% | [10] 97.4%

COc1cc(NC(=O)Nc2cccc(-c3cc(=O)c4c(OC)c(OC)c(OC)cc4o3)c2)cc(OC)c1OC
inactive: [1] 39.2% | [2] 40% | [3] 52.6% | [4] 47.3% | [5] 15.2% | [6] 49.4% | [7] 47.1% | [8] 47.9% | [9] 74.1% | [10] 55.3%

O=C1c2ccccc2C23C(=C(c4cncnc4)c4ccccc42)CCCN13 (stereo not given)
inactive: [1] 101% | [2] 102% | [3] 94.7% | [4] 101% | [5] 104% | [6] 91.6% | [7] 95.9% | [8] 102% | [9] 108% | [10] 98.6%

O=C(NNc1nc2cc(F)cc(F)c2n2cccc12)c1cccnn1
inactive: [1] 20.8% | [2] 12.8% | [3] 21.4% | [4] 30.2% | [5] 22.3% | [6] 12%
active: [7] 9.98% | [8] 3.8% | [9] 3.33% | [10] 7.06%

CN(C)S(=O)(=O)c1ccc(-c2nc(C(Cl)Cl)nc3cc(-c4ccc(F)cc4)nn23)cc1
active: [1] 5.97% | [2] 8.44% | [3] -11.5% | [4] 1.26% | [5] -19.2% | [10] 1.95%
inactive: [6] 19.4% | [7] 21.8% | [8] 31.7% | [9] 52.4%

CC(C)(C)c1cc(NC(=O)Nc2ccc(-c3cn4c5c(sc4n3)CCc3c[nH]cc3-5)cc2)no1
inactive: [1] 32.6% | [4] 30.3% | [6] 32.7% | [9] 32.3%
active: [2] 1.04% | [3] 0.464% | [5] -24.4% | [7] -56.5% | [8] -4.46% | [10] 6.95%

CC1=C(SCC(=O)OCCCCCC(C)C)C(=O)c2ccccc2C1=O
inactive: [1] 109% | [2] 81.1% | [3] 116% | [4] 83.5% | [5] 94.2% | [6] 96.4% | [7] 101% | [8] 88.8% | [9] 104% | [10] 96.8%

O=C(NCCNc1cc(-c2cn(-c3ccccc3)nc2-c2cccc(O)c2)ccn1)Nc1cc(C(F)(F)F)cc(C(F)(F)F)c1
inactive: [1] 106% | [2] 86.9% | [3] 90.6% | [4] 92.9% | [5] 86.7% | [6] 88.8% | [7] 89.8% | [8] 89.3% | [9] 101% | [10] 89%

Cc1ncn(-c2ccc(/C=N/Nc3ccnc4cc(Cl)ccc34)cc2)c1C
active: [1] 8.97% | [2] 0.733% | [3] -88.7% | [4] -16.8% | [5] -43.7% | [7] -72.5% | [8] -60.7% | [9] -67.2% | [10] -88.5%
inactive: [6] 21.5%
